# ± gives the standard deviation.
# Legend:
# [1] = test system: MILI (PIWIL2) piRISC loaded with L1MC piRNA (26 nt); experiment: pre-steady-state target cleavage rate (min^-1); guide: L1MC piRNA 5'p-UAACUAAAUACUAUGCAAGCUGUAGG; higher = faster piRNA-guided slicing of the target
# In short: (§1)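 Cleave-'n-Seq used a transcribed, DNA-blocked target RNA library at 0.1 nM and active affinity-purified piRISC with one synthetic guide at 1 nM, with or without 500 nM GTSF1 partner protein, in HEPES–potassium acetate buffer at 33 °C for 0–8 or 0–960 min. Uncleaved targets were sequenced and normalised to depth and to weakly complementary targets, and three trials were pooled with k3 capped at 0.0001 min^-1. The pre-steady-state cleavage rate was estimated by a burst-and-steady-state fit.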
# [2] = test system: EfPiwi piRISC loaded with L1MC piRNA (26 nt); experiment: pre-steady-state target cleavage rate (min^-1); auxiliary factor: 500 nM Ephydatia muelleri Gtsf1; guide: L1MC piRNA 5'p-UAACUAAAUACUAUGCAAGCUGUAGG; MIWI and MILI are mouse PIWI proteins and EfPiwi is from a freshwater sponge; tags in brackets are library labels; higher = faster piRNA-guided slicing of the target
# In short: as §1
# [3] = auxiliary factor: 500 nM mouse GTSF1
# [4] = auxiliary factor: none (no GTSF1)
Sequence,"pre-steady-state target cleavage rate [1, 3]","pre-steady-state target cleavage rate [1, 4]",pre-steady-state target cleavage rate [2]
UCCUGCUACAGCUUGCAUUGUAUUUAGUUA,0.248 ± 0.022,0.0081 ± 0.0028,0.00662 ± 0.0024
UCCUGGAACUGCUUGCAUUGUAUUUAGUUA,0.177 ± 0.015,0.00842 ± 0.0019,0.00574 ± 0.0019
UCCUGGAACAGGUUGCAUAGAAUUUAGUUA,0.0524 ± 0.011,0.0038 ± 0.002,0.00258 ± 0.0014
UCCUGGAUGUGGCUUGCAUAGUAUUUAGUUA,0.163 ± 0.017,0.0089 ± 0.0042,0.0125 ± 0.0049
UCCUGGAUGUCGUUGCAUAGUAGUUUAGUUA,0.0297 ± 0.0098,0.0066 ± 0.0025,0.0087 ± 0.005
UCCUGGAACAGCUUGCUUAGUAUAUAGUUA,0.241 ± 0.02,0.00532 ± 0.0022,0.0104 ± 0.0048
UCCUGCUACAGCUAGCAUAGUAUUUAGUUA,0.354 ± 0.027,0.00624 ± 0.0029,0.0287 ± 0.0081
UCCUGCAUGAGCUUGCAUAGUAUUUAGUUA,0.265 ± 0.019,0.01 ± 0.0025,0.0163 ± 0.0047
UCCUGGAACAGCUUGCAUAGUAAUUUAGUUA,0.14 ± 0.012,0.00593 ± 0.0025,0.00753 ± 0.0023
UCCUGCAUCAGCUUGCAUAGUAUUUAGUUA,0.322 ± 0.021,0.00843 ± 0.0023,0.0591 ± 0.011
UCCUGGAUGUGCUUCAUAGUAUUUAGUUA,0.046 ± 0.01,0.00455 ± 0.002,0.00929 ± 0.0056
UCCUCCUACAGAUUGCAUAGUAUUUAGUUA,0.236 ± 0.014,0.00814 ± 0.0018,0.0555 ± 0.014
UCCUCCUACAGCUUGCAUAGUAAUUUAGUUA,0.199 ± 0.019,0.00674 ± 0.0025,0.00821 ± 0.0033
UCCUGCUAGAGCUUGCAAAGUAUUUAGUUA,0.112 ± 0.012,0.00382 ± 0.0021,0.00607 ± 0.0018
UCCUGGUACAGCUUGCUUAGUUUUUAGUUA,0.0347 ± 0.011,0.00709 ± 0.0023,0.00346 ± 0.003
UCCUGGAUGAGCUUGCAUAGUAAUUUAGUUA,0.0721 ± 0.0082,0.00789 ± 0.0023,0.00357 ± 0.0029
UCCUGCUACAGCUUGCAUAGUAUUUAGUUG [g2:g25:cont:t1G],0.145 ± 0.013,0.0083 ± 0.0024,0.00685 ± 0.0019
UCCUGGAAGAGCUUGCAUAGUAUUUAGUAA,0.201 ± 0.014,0.00564 ± 0.0021,0.00426 ± 0.0021
UCCUGCUACAGCUUGCAUUGUAUUUUGUUA,0.159 ± 0.024,0.00301 ± 0.0027,0.00346 ± 0.0021
UCCUGGAACAGGUUGCAUAGUAUAUAGUUA,0.211 ± 0.023,0.00891 ± 0.0023,0.0101 ± 0.0045
UCCUGGUACAGGCUUGCAUAGUAUUUAGUUA,0.203 ± 0.026,0.0131 ± 0.0043,0.00759 ± 0.0028
UCCUCCUACAGCUUGCAUAGUAUUUCGUUA,0.243 ± 0.043,0.0033 ± 0.0031,0.00416 ± 0.0023
UCCUGGAUGUCCUUGCAUAGUAUUUAAGUUA,0.173 ± 0.023,0.00879 ± 0.0027,0.0217 ± 0.0093
UCCUGGAUGUCCUGCAUAGUAUUUAGUUA,0.094 ± 0.013,0.00628 ± 0.0019,0.00358 ± 0.0026
UCCUGGAACUGCUUGGAUAGUAUUUAGUUA,0.222 ± 0.013,0.0109 ± 0.0023,0.0527 ± 0.014
UCCUCCUUGAGCUUGCAUAGUAUUUAGUAA,0.217 ± 0.025,0.00389 ± 0.0017,0.00719 ± 0.0026

Sequence,"pre-steady-state target cleavage rate [1, 3]","pre-steady-state target cleavage rate [1, 4]",pre-steady-state target cleavage rate [2]
UCCUGGAACAGCUUGCAUAGUAUUUAGUGUA,0.231 ± 0.018,0.00523 ± 0.0026,0.00557 ± 0.0021
UCCUGCUACAGCUUCGCAUAGUAUUUAGUUA,0.268 ± 0.019,0.00637 ± 0.0021,0.0225 ± 0.0071
UCCUGGAUCAGCUUCGAUAGUAUUUAGUUA,0.233 ± 0.018,0.0034 ± 0.0021,0.00503 ± 0.0041
UCCUCCUACAGCUAUGCAUAGUAUUUAGUUA,0.267 ± 0.02,0.00637 ± 0.0022,0.0164 ± 0.0055
UCCUGCUACACCUUGGAUAGUAUUUAGUUA,0.122 ± 0.021,0.00552 ± 0.0022,0.00538 ± 0.0021
UCCUGCUUCAGCUUGCAUAGUUUUUAGUUA,0.0646 ± 0.011,0.00355 ± 0.0025,0.00715 ± 0.0025
UCCUCCUACAGCAUGCAUUGUAUUUAGUUA,0.217 ± 0.015,0.0102 ± 0.0027,0.0134 ± 0.0043
UCCUGGAUGUGGUAGCAUAGUAUUUAGUUA,0.0258 ± 0.011,0.00767 ± 0.0031,0.00356 ± 0.0033
UCCUGGAUCAGCUUGCAAAGUUUUUAGUUA,0.00906 ± 0.0052,0.0042 ± 0.0022,0.00491 ± 0.0036
UCCUGCCACAGCUUGCAUAGUAUUUAGUUA,0.331 ± 0.025,0.0105 ± 0.003,0.0631 ± 0.017
UCCUGGAUGUGCUAUGCAUAGUAUUUAGUUA,0.141 ± 0.018,0.0069 ± 0.0024,0.0103 ± 0.0036
UCCUCCUACAGCUUGCAUAGUAUUAUAGUUA,0.258 ± 0.019,0.00434 ± 0.0022,0.00777 ± 0.0033
UCCUGCUACGCUUGCAUAGUAUUUAGUUA,0.291 ± 0.025,0.0067 ± 0.0024,0.0122 ± 0.0033
UCCUGCGACAGCUUGCAUAGUAUUUAGUUA,0.298 ± 0.016,0.00828 ± 0.0026,0.0339 ± 0.0075
UCCUGGAACAGCAUGGAUAGUAUUUAGUUA,0.243 ± 0.016,0.00742 ± 0.0028,0.00527 ± 0.0017
UCCUGCUUGUGCUUGCAUAGUAUUUAGUUA,0.13 ± 0.017,0.00616 ± 0.0025,0.00618 ± 0.0027
UCCUGGAUGUCCUUGCAUAGUAUUUGGUUA,0.0891 ± 0.016,0.00707 ± 0.0022,0.00366 ± 0.0027
UCCUGCUACAGCUUGCGUAGUAUUUAGUUA,0.206 ± 0.014,0.00688 ± 0.0029,0.0375 ± 0.011
UCCUGCUACAGCUUGGAUAGUAUUAAGUUA,0.198 ± 0.031,0.00579 ± 0.002,0.0066 ± 0.0018
UCCUGGAACAGCUUGCAUAGUAUUUAGUUC [g2:g23:cont:t1C],0.191 ± 0.024,0.00602 ± 0.0018,0.00959 ± 0.0037
UCCUCCUACAGGUUGCAUAGUUUUUAGUUA,0.0349 ± 0.0064,0.00478 ± 0.0018,0.00915 ± 0.0022
UCCUGGAUCAGCUUGCAUAGUAUUUAGUAUA,0.233 ± 0.021,0.00809 ± 0.0032,0.0115 ± 0.0043
UCCUGGACCAGCUUGCAUAGUAUUUAGUUA,0.246 ± 0.02,0.00604 ± 0.0027,0.159 ± 0.037
UCCUGCUACUGCUUGCAUAGUUUUUAGUUA,0.0524 ± 0.011,0.00424 ± 0.0018,0.00399 ± 0.0017
UCCUGGAUCAGCUUGCAUACUAUUUAGUUA,0.0716 ± 0.011,0.0037 ± 0.0021,0.0114 ± 0.0021
